Measured values as given in PubChem BioAssay (Tox21).
Records with an inconclusive call do not appear. The source made the active and inactive calls. Unless noted, calls come from the whole dose curve; as a rule, active = well fitted curve in the direction sought with a large enough effect in the repeat runs; inconclusive = weak or mixed curves; inactive = no such curve, though single readings can be large; an effect the other way counts as inactive or inconclusive.

Tests used:
[1] = qHTS assay to identify small molecule antagonists of the estrogen receptor alpha (ER-alpha) signaling pathway using the BG1 cell line in the presence of 0.1 nM 17-beta-estradiol - cell viability counter screen (AID 1259241); note: nearly all actives have a fitted effect of over 40% in size; note: potency is the fitted concentration of half-maximal effect
Outline: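 The cell line endogenously expresses full-length ER-alpha and carries four EREs driving luciferase. Cells are cultured 5 days hormone-free, treated 22 hr with compounds and 0.1 nM estradiol, then viability is read by fluorescence.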

[2] = qHTS assay to identify small molecule antagonists of the androgen receptor (AR) signaling pathway using the MDA cell line in the presence of 0.5 nM R1881 - cell viability counter screen (AID 1259242); note: nearly all actives have a fitted effect of over 45% in size; note: potency is the fitted concentration of half-maximal effect
Outline: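 Live-cell protease fluorescence, CellTiter-Fluor, 30 min at 37C. Cells: MDA-kb2, 3,000/well, preincubated 5 hr. Compounds plus 0.5 nM R1881 final, 16 hr, 37C, 0% CO2.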

[3] = molecular target: Estrogen receptor (Homo sapiens) (UniProt P03372); assay: qHTS assay to identify small molecule antagonists of the estrogen receptor alpha (ER-alpha) signaling pathway using the BG1 cell line in the presence of 0.1 nM 17-beta-estradiol (AID 1259244); note: nearly all actives have a fitted effect of over 50% in size; note: potency is the fitted concentration of half-maximal effect
Outline: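 Luminescence after ONE-Glo (30 min, room temperature) measured ERE-luciferase activity in VM7Luc4E2 cells treated 22 h with compound and 0.1 nM final 17beta-estradiol as stimulator.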

[4] = qHTS assay to identify small molecule HDAC inhibitors (AID 1259364); note: potency is the fitted concentration of half-maximal effect;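 note: wild-type HCT-116 cells with endogenous class I/II HDAC activity; nearly all actives have a fitted effect of over 45% in size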
Outline: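 HCT-116 (wild type), 1,500 cells/well, overnight; compound 2 hr 37C 5% CO2; HDAC-Glo I/II reagent 30 min RT; luminescence readout.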

[5] = qHTS assay to identify small molecule HDAC inhibitors - cell viability counter screen (AID 1259365); note: series mostly up to about 92 µM; nearly all actives have a fitted effect of over 50% in size
Outline: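 Viability readout: CellTiter-Glo luminescence. Wild-type HCT-116 cells, 2hr compound treatment following overnight attachment at 37 C.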

[6] = qHTS assay to identify small molecule agonists of the sonic hedgehog signaling (Shh) pathway - cell viability counter screen (AID 1259366); note: nearly all actives have a fitted effect of over 50% in size; note: potency is the fitted concentration of half-maximal effect
Outline: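 Viability measured fluorometrically (CellTiter-Fluor, 1hr, 37C) in 3T3 Gli1-Luc reporter cells after 23hr compound exposure within a 24hr incubation at 37C/5% CO2.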

[7] = qHTS assay to identify small molecule antagonists of the sonic hedgehog signaling (Shh) pathway - cell viability counter screen (AID 1259367); note: nearly all actives have a fitted effect of over 55% in size; note: potency is the fitted concentration of half-maximal effect
Outline: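 Fluorescence read-out (CellTiter-Fluor, 1 hr at 37C) taken after 23 hr compound treatment of 3T3 Gli1-Luc cells stimulated with conditioned medium. Cells were seeded at 2,000 per well and pre-incubated 4 hr.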

[8] = qHTS assay to identify small molecule agonists of the sonic hedgehog signaling (Shh) pathway (AID 1259368; calls by dose curve; note: nearly all actives have a fitted effect of over 15% in size; note: potency is the fitted concentration of half-maximal effect)
Outline: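 Read-out: firefly luciferase luminescence from a Gli1 response element reporter stably integrated in NIH/3T3-derived 3T3Gli1-Luc cells, measured 30 min at room temperature after reagent addition. Compound exposure lasted 24 hr at 37 C, 5% CO2.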

[9] = qHTS assay to identify small molecule antagonists of the sonic hedgehog signaling (Shh) pathway (AID 1259369; calls by dose curve; note: nearly all actives have a fitted effect of over 45% in size; note: potency is the fitted concentration of half-maximal effect)
Outline: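 Luminescence readout: firefly Luc under Gli1 response element in 3T3Gli1-Luc cells (NIH/3T3 clone). Antagonist mode, stimulation by conditioned medium; compound exposure 24hr at 37 C, 5% CO2.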

[10] = molecular target: Estrogen receptor beta (Homo sapiens) (UniProt Q92731); assay: qHTS assay to identify small molecule agonists of the estrogen receptor beta (ER-beta) signaling pathway (AID 1259377; active = well fitted activation curve with a large enough effect in the signal ratio in the repeat runs, not every such curve was filed as active; the % refers to the signal ratio)
Outline: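 A UAS-controlled beta-lactamase reporter in ER-beta-UAS-bla HEK293T cells reports receptor activation. Compounds act for 16 hr at 37C in 2% charcoal-stripped serum, and a FRET substrate is read by fluorescence after 2 hours.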

[11] = molecular target: Estrogen receptor beta (Homo sapiens) (UniProt Q92731); assay: qHTS assay to identify small molecule antagonists of the estrogen receptor beta (ER-beta) signaling pathway (AID 1259378; active = well fitted inhibition curve with a large enough effect in the signal ratio in the repeat runs, not every such curve was filed as active; the % refers to the signal ratio; note: potency is the fitted concentration of half-maximal effect)
Outline: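 ER-beta-UAS-bla HEK293T cells in 2% charcoal-stripped FBS medium treated with compound plus 1nM final 17-beta-estradiol for 16 hr at 37C. Beta-lactamase reporter read by FRET substrate fluorescence after 2 hours at room temperature.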

[12] = qHTS assay to identify small molecule agonists of the androgen receptor (AR) signaling pathway in the presence of an antagonist - cell viability counter screen (AID 1259379);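 note: MDA-kb2 human breast cancer cells carrying an MMTV luciferase reporter; series mostly up to about 92 µM; nearly all actives have a fitted effect of over 25% in size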
Outline: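 Viability counter screen: CellTiter-Fluor fluorescence, measured in the same wells as the luciferase read-out. MDA-kb2 cells, 3,000/well, with nilutamide at 3.0uM final and compounds at 15 concentrations, 16 hr at 37C, 0% CO2.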

[13] = qHTS assay to identify small molecule agonists of the estrogen receptor beta (ER-beta) signaling pathway - cell viability counter screen (AID 1259380); note: nearly all actives have a fitted effect of over 30% in size; note: potency is the fitted concentration of half-maximal effect
Outline: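 Luminescence read-out (CellTiter-Glo, 30 min, room temp) taken in the same wells as the beta-lactamase reporter assay; ER-beta-UAS-bla HEK293T cells exposed to DMSO-dissolved compounds for 16 hr at 37C in 2% charcoal-stripped FBS medium.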

[14] = qHTS assay to identify small molecule antagonists of the estrogen receptor beta (ER-beta) signaling pathway - cell viability counter screen (AID 1259382); note: series mostly up to about 92 µM; nearly all actives have a fitted effect of over 55% in size
Outline: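 Luminescent ATP read-out (CellTiter-Glo, 30 min, RT) taken in the same wells as the bla reporter assay. HEK293T ER-beta-UAS-bla cells in 2% charcoal-stripped FBS were exposed to compounds with 1nM E2 for 16 hr at 37C.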

[15] = molecular target: Estrogen receptor (Homo sapiens) (UniProt P03372); assay: qHTS assay to identify small molecule agonists of the estrogen receptor alpha (ER-alpha) signaling pathway in the presence of an antagonist (AID 1259383; calls by dose curve; note: top concentration of the series differs between compounds; nearly all actives have a fitted effect of over 15% in size)
Outline: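 Luciferase luminescence (ONE-Glo, 30min at room temperature) measured in VM7Luc4E2 cells after 22hr compound exposure at 15 concentrations, with 10.0nM ICI-182,780 final present; cells express endogenous ER-alpha and carry four EREs upstream of luciferase.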

[16] = qHTS assay to identify small molecule agonists or antagonists of the thyroid stimulating hormone receptor (TSHR) signaling pathway - wild type cell line counter screen (AID 1259384; calls by dose curve; note: potency is the fitted concentration of half-maximal effect)
Outline: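 Wild-type Hek293 cells, 800/well, 18 h at 37C, then compound with Ro20-1724 for 30 min RT. cAMP by HTRF (cAMP-d2/anti-cAMP cryptate), 1 h RT, fluorescence read. 15 concentrations, triplicates.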

[17] = molecular target: Thyrotropin receptor (Homo sapiens) (UniProt P16473); assay: qHTS assay to identify small molecule antagonists of the thyroid stimulating hormone receptor (TSHR) signaling pathway (AID 1259385; calls by dose curve; note: nearly all actives have a fitted effect of over 20% in size; note: potency is the fitted concentration of half-maximal effect)
Outline: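 TSHR-HEK293 cells (800/well) plated 18 h, then compounds with Ro20-1724 and TSH at 1.5 ng/mL final, 30 min at room temperature. cAMP quantified by HTRF (cAMP-d2/anti-cAMP-cryptate, 1 h); 15 concentrations in triplicate.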

[18] = qHTS assay to identify small molecule phospholipidosis (PLD) inducers (AID 1259344; active = well fitted curve in the direction sought with a large enough effect; an effect the other way counts as inactive or inconclusive)
Outline: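 Read-out is LipidTOX Red fluorescence (ex 595/em 615) imaged in HepG2 cells after 24 h compound exposure at 37 C, with Hoechst nuclear counterstain (ex 352/em 461) allowing per-cell normalisation.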

[19] = molecular target: Androgen receptor (Homo sapiens) (UniProt P10275); assay: qHTS assay to identify small molecule agonists of the androgen receptor (AR) signaling pathway in the presence of an antagonist (AID 1259381; calls by dose curve; note: nearly all actives have a fitted effect of over 15% in size)
Outline: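 Luciferase read-out (ONE-Glo, 30min room temperature) in MDA-kb2 MMTV-reporter cells; agonist mode run in presence of AR antagonist nilutamide, 3.0uM final. Compounds tested as 15-point series, 16hr exposure at 37C, 0% CO2.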

Measured: Potency

Thyrotropin receptor (Homo sapiens), sequence (P16473 whole entry, looked up): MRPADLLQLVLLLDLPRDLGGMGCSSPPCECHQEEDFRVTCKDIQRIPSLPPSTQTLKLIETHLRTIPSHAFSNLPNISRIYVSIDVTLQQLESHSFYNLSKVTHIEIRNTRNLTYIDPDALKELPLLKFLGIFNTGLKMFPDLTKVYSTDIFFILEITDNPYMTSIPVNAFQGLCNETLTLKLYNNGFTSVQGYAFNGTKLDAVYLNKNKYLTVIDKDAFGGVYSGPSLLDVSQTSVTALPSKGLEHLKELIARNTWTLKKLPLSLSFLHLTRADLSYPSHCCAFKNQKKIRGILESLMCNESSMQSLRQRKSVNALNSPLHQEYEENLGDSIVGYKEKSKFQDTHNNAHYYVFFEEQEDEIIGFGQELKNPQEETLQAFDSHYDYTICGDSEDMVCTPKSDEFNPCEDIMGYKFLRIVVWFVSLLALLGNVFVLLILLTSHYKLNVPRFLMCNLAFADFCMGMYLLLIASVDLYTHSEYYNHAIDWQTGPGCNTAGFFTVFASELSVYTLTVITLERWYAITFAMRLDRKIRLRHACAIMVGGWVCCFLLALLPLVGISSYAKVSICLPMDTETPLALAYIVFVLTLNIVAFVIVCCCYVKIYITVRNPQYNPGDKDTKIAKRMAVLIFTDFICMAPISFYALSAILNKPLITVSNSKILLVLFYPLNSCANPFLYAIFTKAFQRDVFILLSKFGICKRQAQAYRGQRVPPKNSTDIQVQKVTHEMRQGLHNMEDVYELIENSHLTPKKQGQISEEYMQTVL
Estrogen receptor beta (Homo sapiens), sequence (Q92731 whole entry, looked up): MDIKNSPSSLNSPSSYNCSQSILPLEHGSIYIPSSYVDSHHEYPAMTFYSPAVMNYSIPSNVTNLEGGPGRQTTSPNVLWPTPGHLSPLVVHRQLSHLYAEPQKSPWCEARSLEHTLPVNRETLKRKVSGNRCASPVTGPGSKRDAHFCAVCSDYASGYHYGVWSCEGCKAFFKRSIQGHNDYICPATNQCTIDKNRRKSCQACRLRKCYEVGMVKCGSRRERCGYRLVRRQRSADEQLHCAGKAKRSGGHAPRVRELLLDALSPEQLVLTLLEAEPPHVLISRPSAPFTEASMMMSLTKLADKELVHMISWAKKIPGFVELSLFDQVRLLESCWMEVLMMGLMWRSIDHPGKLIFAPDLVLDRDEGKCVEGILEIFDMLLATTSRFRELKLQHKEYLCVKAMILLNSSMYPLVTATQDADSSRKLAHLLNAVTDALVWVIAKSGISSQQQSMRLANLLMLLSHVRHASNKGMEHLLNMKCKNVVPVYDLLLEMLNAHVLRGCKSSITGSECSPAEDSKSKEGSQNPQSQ
Estrogen receptor (Homo sapiens), sequence (P03372 whole entry, looked up): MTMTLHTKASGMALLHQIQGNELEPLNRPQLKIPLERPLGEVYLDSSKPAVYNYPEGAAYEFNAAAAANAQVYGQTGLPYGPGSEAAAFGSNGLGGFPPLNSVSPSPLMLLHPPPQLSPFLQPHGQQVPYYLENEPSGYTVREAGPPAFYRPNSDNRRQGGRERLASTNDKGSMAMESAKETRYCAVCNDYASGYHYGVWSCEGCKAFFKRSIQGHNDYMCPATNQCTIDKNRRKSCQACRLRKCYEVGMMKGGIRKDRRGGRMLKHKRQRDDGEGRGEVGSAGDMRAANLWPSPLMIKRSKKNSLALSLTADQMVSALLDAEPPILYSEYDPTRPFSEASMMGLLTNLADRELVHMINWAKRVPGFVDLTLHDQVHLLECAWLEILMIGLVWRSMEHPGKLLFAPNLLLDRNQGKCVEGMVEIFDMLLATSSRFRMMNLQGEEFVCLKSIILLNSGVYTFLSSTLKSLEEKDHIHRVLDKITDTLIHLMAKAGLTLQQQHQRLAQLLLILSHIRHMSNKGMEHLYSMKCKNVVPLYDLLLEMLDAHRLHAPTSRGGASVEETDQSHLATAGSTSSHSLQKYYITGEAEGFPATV
Androgen receptor (Homo sapiens), sequence (P10275 whole entry, looked up): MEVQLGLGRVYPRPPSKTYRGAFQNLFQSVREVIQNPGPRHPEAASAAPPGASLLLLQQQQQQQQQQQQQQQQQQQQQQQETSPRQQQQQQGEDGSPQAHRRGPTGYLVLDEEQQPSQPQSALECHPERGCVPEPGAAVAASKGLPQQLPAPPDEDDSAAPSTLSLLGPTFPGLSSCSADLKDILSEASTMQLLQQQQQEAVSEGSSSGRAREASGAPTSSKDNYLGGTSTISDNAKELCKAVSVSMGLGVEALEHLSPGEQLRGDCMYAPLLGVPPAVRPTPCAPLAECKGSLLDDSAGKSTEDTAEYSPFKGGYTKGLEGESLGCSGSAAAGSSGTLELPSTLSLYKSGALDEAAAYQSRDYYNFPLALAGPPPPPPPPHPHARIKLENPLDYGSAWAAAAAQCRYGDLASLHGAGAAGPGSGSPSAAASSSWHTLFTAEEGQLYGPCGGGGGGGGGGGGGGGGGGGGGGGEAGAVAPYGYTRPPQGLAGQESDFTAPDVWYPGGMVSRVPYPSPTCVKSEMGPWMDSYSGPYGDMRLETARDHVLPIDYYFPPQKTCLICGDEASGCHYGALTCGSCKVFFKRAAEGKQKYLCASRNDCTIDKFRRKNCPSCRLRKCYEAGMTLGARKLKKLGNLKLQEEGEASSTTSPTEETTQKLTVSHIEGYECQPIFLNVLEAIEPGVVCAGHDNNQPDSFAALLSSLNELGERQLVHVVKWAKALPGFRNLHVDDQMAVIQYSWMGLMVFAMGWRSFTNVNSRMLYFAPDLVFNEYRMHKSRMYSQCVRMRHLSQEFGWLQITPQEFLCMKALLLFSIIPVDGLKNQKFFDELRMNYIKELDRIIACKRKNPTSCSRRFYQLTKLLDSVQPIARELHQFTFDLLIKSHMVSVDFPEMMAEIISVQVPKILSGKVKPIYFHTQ

CCCCCCC(O)CCOC(C)=O (stereo unspecified)
not listed: [18] | [19]
inactive: all other assays above

CC1=C2[C@@H]([C@H](C)CC[C@H]2/C=C(\C)C(=O)O)[C@H](O)C1
not listed: [9] | [11] | [15] | [18] | [19]
inactive: all other assays above

CCCCC[C@H](O)/C=C/[C@H]1[C@H](O)CC(=O)[C@@H]1C/C=C\CCCC(=O)O
active: [8] 10.6 µM | [9] 0.006 µM | [16] 0.0174 µM
not listed: [6] | [10] | [11] | [15]
inactive: all other assays above

C=CC(=O)O
not listed: [5] | [6] | [11] | [19]
inactive: all other assays above

O=C(NS(=O)(=O)/C=C/c1ccccc1)c1ccc(F)cc1Cl
not listed: [11] | [18] | [19]
inactive: all other assays above

CC(C)(C)CCCCCCOC(=O)c1ccccc1C(=O)OCCCCCCC(C)(C)C
not listed: [11] | [18] | [19]
inactive: all other assays above

CC1CCc2nccnc21 (stereo unspecified)
not listed: [8] | [12] | [16] | [17] | [18] | [19]
inactive: all other assays above

O=c1[nH]c2cc(C(F)(F)F)c(N3CCOCC3)cc2n(CP(=O)(O)O)c1=O
not listed: [5] | [10] | [16] | [17] | [19]
inactive: all other assays above

CC(C)c1ccc(C(=O)N=C(N)N)cc1S(C)(=O)=O
not listed: [7] | [8] | [11] | [18] | [19]
inactive: all other assays above

O=C(/C=C/c1ccc([N+](=O)[O-])cc1)c1ccccc1
active: [4] 8.65 µM
inactive: [1] | [2] | [3] | [5] | [7] | [8] | [14] | [15] | [16] | [17]

O=CNNC=O
not listed: [18] | [19]
inactive: all other assays above

CC(C)C(O)C(C)(C)CO (stereo unspecified)
active: [3] 9.99 µM
not listed: [8] | [10] | [11] | [12] | [13] | [18] | [19]
inactive: all other assays above

CC(=O)Oc1cccc(O)c1
not listed: [5] | [10] | [12] | [19]
inactive: all other assays above

CC(C)(C)C1(CCc2ccc(Cl)cc2)CO1 (stereo unspecified)
not listed: [7] | [10] | [11] | [18] | [19]
inactive: all other assays above

COC(=O)c1sccc1S(N)(=O)=O
not listed: [10] | [11] | [15] | [18] | [19]
inactive: all other assays above

CC(=O)NNC(C)=O
not listed: [10] | [11] | [18] | [19]
inactive: all other assays above

COc1ccc(C(=O)NCc2ccc(OCCN(C)C)cc2)cc1OC
not listed: [6] | [14] | [16] | [17] | [19]
inactive: all other assays above

CO[C@@H]1[C@@H](OC)[C@H](C)[C@@](O)(CC(=O)O)O[C@H]1[C@H](C)[C@H]1O[C@@]2(CC[C@@](C)([C@H]3CC[C@@](C)([C@@H]4O[C@@H]([C@H]5O[C@](C)(O)[C@H](C)C[C@@H]5C)C[C@@H]4OC4C[C@H](OC)[C@@H](OC)[C@H](C)O4)O3)O2)C[C@H](O)[C@H]1C (stereo partly specified)
inactive: [18] | [5] | [8] | [10] | [15] | [16]
active: [1] 3.35 µM | [2] 1.68 µM | [3] 11.9 µM | [6] 4.22 µM | [7] 3.76 µM | [9] 0.211 µM | [11] 11.9 µM | [13] 1.88 µM | [17] 18.8 µM
